# Assay results reported in PubChem BioAssay.
# The source made the active and inactive calls. Rule as the data show it, unless noted: active = inhibition above about 80%; inactive = the rest.
# What was measured:
# [1] = LFS_MB_P medulloblastoma growth inhibition, cell-based, chromothripsis tumors, cisplatin or BGB combos (AID 1671449); conditions: LFS_MB_P medulloblastoma cells;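 also: cells exposed for 96 hours; 0% = vehicle DMSO and 100% = killing by high DMSO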
# [2] = HDN33 neuroblastoma growth inhibition, cell-based, chromothripsis tumors, cisplatin or BGB combos (AID 1671450); conditions: HDN33 neuroblastoma cells, stronger effect = higher value;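 also: cells exposed to compound for four days; 0% = vehicle DMSO and 100% = cell killing by high DMSO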
# [3] = ICB984 medulloblastoma cell growth inhibition, synergistic combos for chromothripsis tumors, cisplatin or BGB combos (AID 1671451; call rule not given here;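 also: cells exposed for 96 hours before readout; 0% = vehicle DMSO and 100% = killing by high DMSO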); conditions: ICB984 medulloblastoma cells, drug combinations, stronger effect = higher value
# [4] = LFS_MB_1R medulloblastoma cell growth inhibition, synergistic combos for chromothripsis tumors, cisplatin or BGB combos (AID 1671452); conditions: LFS_MB_1R medulloblastoma cells, stronger effect = higher value;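 also: cells exposed for 96 hours before readout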
# [5] = HTB85 osteosarcoma cell growth inhibition, synergistic combos for chromothripsis tumors, BGB or cisplatin IC20 combos (AID 1671453); conditions: HTB85 osteosarcoma cells, drug combinations, stronger effect = higher value;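 also: cells exposed for 96 hours before readout; 0% = vehicle DMSO and 100% = high DMSO killing control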
# [6] = CRL2098 osteosarcoma cell growth inhibition, synergistic combos for chromothripsis tumors, BGB or cisplatin IC20 combos (AID 1671454); conditions: CRL2098 osteosarcoma cells, drug combinations, stronger effect = higher value;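 also: cells exposed for 96 h before readout; 0% = vehicle DMSO and 100% = killing by high DMSO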
# [7] = HD-MB03 medulloblastoma cell growth inhibition, synergistic combos for chromothripsis tumors, BGB or cisplatin IC20 combos (AID 1671455; in the data active = inhibition above about 83%;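 also: 0% = vehicle DMSO and 100% = high DMSO as cytotoxic control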); conditions: HD-MB03 medulloblastoma cells, stronger effect = higher value
# [8] = UWB1.289 ovarian carcinoma cell growth inhibition, synergistic combos for chromothripsis tumors, BGB or cisplatin combos (AID 1671456); conditions: UWB1.289 ovarian carcinoma cells, stronger effect = higher value;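 also: cells exposed to compound for four days; 0% = vehicle DMSO and 100% = killing by high DMSO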
# [9] = LFS_MB_2R medulloblastoma cell growth inhibition, synergistic combos for chromothripsis tumors, cisplatin combos (AID 1671457); conditions: LFS_MB_2R medulloblastoma cells, stronger effect = higher value;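 also: cells exposed to compound for four days before readout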
# [10] = MDA-MB-436 breast carcinoma cell growth inhibition, synergistic combos for chromothripsis tumors, BGB or cisplatin combos (AID 1671458; call rule not given here;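 also: cells exposed for 96 hours; 0% = vehicle DMSO and 100% = killing by high DMSO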); conditions: MDA-MB-436 breast carcinoma growth inhibition, drug combinations, stronger effect = higher value
# [11] = UWB1.289_BRCA1 ovarian cancer growth, cell-based, BGB or cisplatin combinations (AID 1671459); conditions: UWB1.289 BRCA1 ovarian carcinoma, drug combinations, stronger effect = higher value
# [12] = human astrocyte viability loss, single and combined drugs, cytotoxicity control for chromothriptic childhood tumor combination screen, cell-based, BGB or cisplatin IC20 combos (AID 1671460); conditions: Human astrocytes, drug combinations, stronger effect = higher value;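 also: cells exposed to compounds for 96 hours before viability readout; 0% = vehicle and 100% = killing control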
# [13] = growth inhibition of BT084 medulloblastoma cells, cell-based, ICGC_MB145, cisplatin and BGB IC40 combos (AID 1671461); conditions: drug combinations, stronger effect = higher value;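 also: cells exposed to drugs for 96 hours; 0% = vehicle DMSO and 100% = high DMSO full killing control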
# [14] = growth inhibition of RCMB18 medulloblastoma cells, cell-based, cisplatin and BGB IC40 combos (AID 1671462); conditions: stronger effect = higher value;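 also: cells exposed to compound for four days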
# [15] = growth inhibition of CRL1545 osteosarcoma cells, cell-based, cisplatin and BGB IC20 combos (AID 1671464); conditions: stronger effect = higher value;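 also: cells exposed to compound for 96 hours before readout; 0% = vehicle DMSO and 100% = high DMSO killing control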
# [16] = measured here: combination with BGB IC40, at 0.05 µM
# [17] = measured here: with BGB IC20 combination, at 0.5 µM
# [18] = measured here: with cisplatin IC20 combination, at 0.5 µM
# [19] = measured here: combination with cisplatin, at 0.5 µM
# [20] = measured here: combination with cisplatin, at 5 µM
smiles,measurement,setting,value
O=C(CCCCCCC(=O)NO)NO,inhibition,"[1]; at 0.5 µM, stronger effect = higher value",-16.3% (inactive)
same,inhibition,"[1]; measured here: combination with BGB IC20, at 0.005 µM",3.43%
same,inhibition,"[1]; measured here: combination with BGB IC40, at 0.005 µM",-7.94%
same,inhibition,[1]; [16],-3.7%
same,inhibition,"[1]; measured here: combination with cisplatin, at 0.5 µM, stronger effect = higher value",-17.1%
same,inhibition,"[1]; measured here: combination with cisplatin, at 5 µM, stronger effect = higher value",37.5%
same,inhibition,"[2]; BGB combo, at 5 µM",16.4%
same,inhibition,[2]; at 0.5 µM,-16.1% (inactive)
same,inhibition,"[2]; cisplatin combo, at 5 µM",-6.26%
same,inhibition,[2]; [17],-13.7%
same,inhibition,[2]; [18],-21.3%
same,inhibition,"[2]; single agent, at 5 µM",-0.771%
same,inhibition,"[3]; BGB IC20 combo, at 0.005 µM",-20.4%
same,inhibition,"[3]; BGB IC40 combo, at 0.005 µM",-41.1%
same,inhibition,"[3]; BGB IC40 combo, at 0.05 µM",-25.8%
same,inhibition,[3]; at 0.5 µM,-27% (inactive)
same,inhibition,"[3]; cisplatin combo, at 0.05 µM",-30.8%
same,inhibition,"[3]; cisplatin combo, at 0.5 µM",-31.2%
same,inhibition,"[3]; cisplatin combo, at 5 µM",-49.1%
same,inhibition,"[3]; measured here: 5 uM single agent, at 5 µM",-5.09%
same,inhibition,[4]; at 0.5 µM,-25% (inactive)
same,inhibition,[4]; [16],-41%
same,inhibition,[4]; [19],-39.7%
same,inhibition,[4]; [20],-49.3%
same,inhibition,[5]; at 0.5 µM,-16.4% (inactive)
same,inhibition,"[5]; measured here: with BGB IC20, at 0.5 µM",-21.4%
same,inhibition,"[5]; measured here: with BGB IC20, at 5 µM",7.58%
same,inhibition,"[5]; measured here: with cisplatin IC20, at 0.5 µM",-13.1%
same,inhibition,"[5]; measured here: with cisplatin IC20, at 5 µM",-1.96%
same,inhibition,"[5]; single agent, at 5 µM",8.05%
same,inhibition,[6]; at 0.5 µM,-49.2% (inactive)
same,inhibition,"[6]; measured here: combination with BGB at IC20, at 0.5 µM",-52%
same,inhibition,"[6]; measured here: combination with cisplatin at IC20, at 0.5 µM",-0.415%
same,inhibition,[7]; at 0.5 µM,-7.45% (inactive)
same,inhibition,"[7]; measured here: combo with BGB at IC20, at 0.5 µM",-12.8%
same,inhibition,"[7]; measured here: combo with cisplatin at IC20, at 0.5 µM",-0.883%
same,inhibition,[8]; at 0.5 µM,-11.1% (inactive)
same,inhibition,"[8]; measured here: inhibition with BGB combination, at 0.05 µM",12.4%
same,inhibition,"[8]; measured here: inhibition with cisplatin combination, at 0.05 µM",-20.9%
same,inhibition,[9]; at 0.5 µM,7.53% (inactive)
same,inhibition,[9]; [19],-13.9%
same,inhibition,[9]; [20],4.86%
same,inhibition,[10]; at 0.5 µM,-5.23% (inactive)
same,inhibition,"[10]; measured here: BGB combination, at 0.5 µM",0.608%
same,inhibition,"[10]; measured here: BGB combination, at 5 µM",5.89%
same,inhibition,"[10]; measured here: cisplatin combination, at 0.5 µM",-7.76%
same,inhibition,"[10]; measured here: cisplatin combination, at 5 µM",14.4%
same,inhibition,"[11]; BGB combination, concentration series, at 5 µM",21.1%
same,inhibition,[11]; at 0.5 µM,-7.22% (inactive)
same,inhibition,"[11]; cisplatin combination, concentration series, at 5 µM",38.6%
same,inhibition,[12]; at 0.5 µM,-7.15% (inactive)
same,inhibition,"[12]; measured here: combo with BGB IC20, at 0.5 µM",-3.26%
same,inhibition,"[12]; measured here: combo with cisplatin IC20, at 0.5 µM",-13%
same,inhibition,[13]; at 0.5 µM,-7.26% (inactive)
same,inhibition,"[13]; cisplatin combination, at 0.5 µM",-13%
same,inhibition,"[13]; cisplatin combination, at 5 µM",18.3%
same,inhibition,"[13]; measured here: BGB IC40 combination 0.05 uM, at 0.05 µM",-15.2%
same,inhibition,"[13]; single agent, at 5 µM",28.5%
same,inhibition,[14]; at 0.5 µM,-4.15% (inactive)
same,inhibition,"[14]; cisplatin combo, at 5 µM",6.83%
same,inhibition,"[14]; measured here: BGB IC40 combination, at 0.05 µM",-1.04%
same,inhibition,[14]; [19],-1.18%
same,inhibition,"[14]; single agent, at 5 µM",-14.5%
same,inhibition,[15]; at 0.5 µM,-30.5% (inactive)
same,inhibition,[15]; [17],-55.7%
same,inhibition,[15]; [18],-17.9%
same,inhibition,"[15]; single agent, at 0.05 µM",-50.7%
same,inhibition,"[15]; single agent, at 5 µM",-1.16%
